# According to PubChem BioAssay (NCI):
# Compounds without any hit were thinned out: in the full panel of roughly 79,000, 15% have a hit. Values without a mark were called inactive. Active and inactive are the calls of the source. Rule as the data show it: active = growth inhibition above about 70%; inactive = the rest.
# Legend:
# [1] = NCI Yeast Anticancer Drug Screen. Data for the rad52 strain (AID 147);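 also: 0% = growth of vehicle-treated control cultures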; settings: S. cerevisiae rad52 mutant growth inhibition, stronger effect = higher value
# Method in brief: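 Measured: yeast growth inhibition. System: strain with a defined DNA damage repair alteration. Reference: vehicle-treated control cultures.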
# [2] = NCI Yeast Anticancer Drug Screen. Data for the wt1 strain (AID 149);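 also: 0% = growth of vehicle-treated wt1 cultures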; settings: S. cerevisiae wt1 strain (SPY 50644) growth inhibition, stronger effect = higher value
# Method in brief: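 Compounds are added to wt1 yeast cultures. Growth is then measured. Inhibition is expressed relative to vehicle-treated controls.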
# [3] = NCI Yeast Anticancer Drug Screen. Data for the rad50EPP+ strain (AID 151);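 also: 0% = growth of vehicle-treated control cultures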; settings: S. cerevisiae rad50 mutant strain, stronger effect = higher value
# Method in brief: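 One strain with a rad50 alteration (rad50EPP+) was compound-treated, its growth then compared to that of vehicle controls.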
# [4] = NCI Yeast Anticancer Drug Screen. Data for the mgt1 strain (AID 153); settings: S. cerevisiae mgt1 mutant growth inhibition, stronger effect = higher value
# Method in brief: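 After exposure of the mgt1 yeast mutant to compound, growth was measured and reported as inhibition compared with vehicle controls.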
# [5] = NCI Yeast Anticancer Drug Screen. Data for the rad50 strain (AID 155);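 also: 0% = growth of vehicle-only cultures of the same strain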; settings: S. cerevisiae rad50 strain growth inhibition, stronger effect = higher value
# Method in brief: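 Inhibition values express reduced yeast growth in compound-treated cultures relative to vehicle-treated controls.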
# [6] = NCI Yeast Anticancer Drug Screen. Data for the mec2-1 strain (AID 157); settings: S. cerevisiae mec2-1 strain, stronger effect = higher value
# Method in brief: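 Test agents were screened against the mec2-1 yeast strain, with defined DNA repair or cell cycle alteration. Growth was scored as inhibition against vehicle-only controls.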
# [7] = NCI Yeast Anticancer Drug Screen. Data for the rad14 strain (AID 159);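 also: 0% = growth of vehicle-treated control cultures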; settings: S. cerevisiae rad14 strain growth inhibition, stronger effect = higher value
# Method in brief: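 A mutant yeast strain defective in DNA damage repair is treated with compound; inhibition of its growth is scored against untreated, vehicle-exposed cultures.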
# [8] = NCI Yeast Anticancer Drug Screen. Data for the sgs1 mgt1 strain (AID 161);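 also: 0% = growth of cultures given vehicle only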; settings: S. cerevisiae sgs1 mgt1 strain, stronger effect = higher value
# Method in brief: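 Genetically altered yeast, compound exposure, growth inhibition relative to vehicle.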
# [9] = NCI Yeast Anticancer Drug Screen. Data for the CLN2oe strain (AID 163);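 also: 0% = growth of vehicle-only control cultures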; settings: S. cerevisiae CLN2oe strain, stronger effect = higher value
# Method in brief: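 Here, growth inhibition in a cell-cycle-altered yeast strain after compound exposure was quantified against vehicle control growth.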
# [10] = NCI Yeast Anticancer Drug Screen. Data for the cln2 rad14 strain (AID 165);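 also: 0% = growth equal to vehicle treated cultures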; settings: S. cerevisiae cln2 rad14 strain, stronger effect = higher value
# Method in brief: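 Growth of compound-exposed yeast (cln2 rad14 genotype) measured and expressed as inhibition relative to vehicle.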
# [11] = NCI Yeast Anticancer Drug Screen. Data for the bub3 strain (AID 167); settings: S. cerevisiae bub3 mutant strain, stronger effect = higher value
# Method in brief: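 Steps: expose the mutant yeast strain to compound; grow alongside vehicle-treated cultures; measure growth; express inhibition against the vehicle cultures.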
# [12] = NCI Yeast Anticancer Drug Screen. Data for the wt2 strain (AID 169);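 also: 0% = growth of vehicle-treated yeast cultures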; settings: S. cerevisiae wt2 strain growth inhibition, stronger effect = higher value
# Method in brief: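 Genetically defined yeast strains from a DNA-repair/cell-cycle panel were used. Compound-exposed yeast growth was measured, and the inhibition was calculated relative to vehicle treatment.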
# [13] = NCI Yeast Anticancer Drug Screen. Data for the mlh1 strain (AID 171);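 also: 0% = growth of vehicle-treated control cultures of the same strain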; settings: S. cerevisiae mlh1 strain growth inhibition, stronger effect = higher value
# Method in brief: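 Here the genetically defined yeast mutant is grown with each compound, and the extent to which its growth falls below that of vehicle-exposed cells is reported.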
# [14] = NCI Yeast Anticancer Drug Screen. Data for the sgs1 strain (AID 173);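 also: 0% = growth of vehicle-only control cultures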; settings: S. cerevisiae sgs1 mutant, stronger effect = higher value
# Method in brief: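 Relative growth inhibition, referenced to vehicle, was determined in a yeast strain with a defined alteration affecting DNA damage repair or cell cycle control after compound exposure.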
# [15] = NCI Yeast Anticancer Drug Screen. Data for the mlh1 rad18 strain (AID 175); settings: S. cerevisiae mlh1 rad18 strain growth inhibition, stronger effect = higher value
# Method in brief: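 In this whole-cell yeast screen, a strain with altered DNA damage repair is challenged with compound, and its growth is measured against matched vehicle-treated controls.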
# [16] = NCI Yeast Anticancer Drug Screen. Data for the rad18 strain (AID 177); settings: S. cerevisiae rad18 mutant growth inhibition, stronger effect = higher value
# Method in brief: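 Screen uses a yeast strain with a defined lesion in DNA damage repair; compound effect is read as loss of growth compared to untreated vehicle cultures.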
# [17] = at 5.0 µM (retest, dose inferred, filed as 0.5)
# [18] = at 50.0 µM (retest, dose inferred, filed as 5.0)
structure (smiles),measurement,setting,value
CCCCCOC(=S)SC(=O)OCC,growth inhibition,[1]; at 1.2 µM,0%
same,growth inhibition,[1]; at 3.7 µM,7%
same,growth inhibition,[1]; at 11.0 µM,27%
same,growth inhibition,[1]; at 33.0 µM,63%
same,growth inhibition,[1]; at 100.0 µM,94% (active)
same,growth inhibition,[2]; at 1.2 µM,-4%
same,growth inhibition,[2]; at 3.7 µM,-1%
same,growth inhibition,[2]; at 11.0 µM,8%
same,growth inhibition,[2]; at 33.0 µM,35%
same,growth inhibition,[2]; at 100.0 µM,64%
same,growth inhibition,[3]; at 1.2 µM,-3%
same,growth inhibition,[3]; at 3.7 µM,9%
same,growth inhibition,[3]; at 11.0 µM,18%
same,growth inhibition,[3]; at 33.0 µM,30%
same,growth inhibition,[3]; at 100.0 µM,36%
same,growth inhibition,[4]; at 1.2 µM,-4%
same,growth inhibition,[4]; at 3.7 µM,-2%
same,growth inhibition,[4]; at 11.0 µM,6%
same,growth inhibition,[4]; at 33.0 µM,37%
same,growth inhibition,[4]; at 100.0 µM,92% (active)
same,growth inhibition,[5]; at 1.2 µM,1%
same,growth inhibition,[5]; at 3.7 µM,32%
same,growth inhibition,[5]; [17],20%
same,growth inhibition,[5]; at 11.0 µM,51%
same,growth inhibition,[5]; at 33.0 µM,84% (active)
same,growth inhibition,[5]; [18],95% (active)
same,growth inhibition,[5]; at 50.0 µM,98% (active)
same,growth inhibition,[5]; at 100.0 µM,95% (active)
same,growth inhibition,[6]; at 1.2 µM,-3%
same,growth inhibition,[6]; at 3.7 µM,3%
same,growth inhibition,[6]; [17],27%
same,growth inhibition,[6]; at 11.0 µM,26%
same,growth inhibition,[6]; at 33.0 µM,48%
same,growth inhibition,[6]; [18],95% (active)
same,growth inhibition,[6]; at 50.0 µM,98.5% (active)
same,growth inhibition,[6]; at 100.0 µM,86% (active)
same,growth inhibition,[7]; at 1.2 µM,-5%
same,growth inhibition,[7]; at 3.7 µM,-4%
same,growth inhibition,[7]; at 11.0 µM,12%
same,growth inhibition,[7]; at 33.0 µM,42%
same,growth inhibition,[7]; at 100.0 µM,92% (active)
same,growth inhibition,[8]; [17],33%
same,growth inhibition,[8]; [18],97% (active)
same,growth inhibition,[8]; at 50.0 µM,97.7% (active)
same,growth inhibition,[9]; at 1.2 µM,-7%
same,growth inhibition,[9]; at 3.7 µM,-6%
same,growth inhibition,[9]; at 11.0 µM,-7%
same,growth inhibition,[9]; at 33.0 µM,1%
same,growth inhibition,[9]; at 100.0 µM,30%
same,growth inhibition,[10]; [17],9%
same,growth inhibition,[10]; [18],53%
same,growth inhibition,[10]; at 50.0 µM,64.8%
same,growth inhibition,[11]; at 1.2 µM,2%
same,growth inhibition,[11]; at 3.7 µM,6%
same,growth inhibition,[11]; [17],55%
same,growth inhibition,[11]; at 11.0 µM,40%
same,growth inhibition,[11]; at 33.0 µM,82% (active)
same,growth inhibition,[11]; [18],96% (active)
same,growth inhibition,[11]; at 50.0 µM,96.8% (active)
same,growth inhibition,[11]; at 100.0 µM,94% (active)
same,growth inhibition,[12]; at 1.2 µM,-4%
same,growth inhibition,[12]; at 3.7 µM,6%
same,growth inhibition,[12]; at 11.0 µM,4%
same,growth inhibition,[12]; at 33.0 µM,39%
same,growth inhibition,[12]; at 100.0 µM,90% (active)
same,growth inhibition,[13]; at 1.2 µM,-1%
same,growth inhibition,[13]; at 3.7 µM,2%
same,growth inhibition,[13]; at 11.0 µM,14%
same,growth inhibition,[13]; at 33.0 µM,63%
same,growth inhibition,[13]; at 100.0 µM,95% (active)
same,growth inhibition,[14]; at 1.2 µM,-3%
same,growth inhibition,[14]; at 3.7 µM,4%
same,growth inhibition,[14]; at 11.0 µM,45%
same,growth inhibition,[14]; at 33.0 µM,90% (active)
same,growth inhibition,[14]; at 100.0 µM,97% (active)
same,growth inhibition,[15]; [17],43%
same,growth inhibition,[15]; [18],96% (active)
same,growth inhibition,[15]; at 50.0 µM,96.6% (active)
same,growth inhibition,[16]; at 1.2 µM,-5%
same,growth inhibition,[16]; at 3.7 µM,5%
same,growth inhibition,[16]; at 11.0 µM,33%
same,growth inhibition,[16]; at 33.0 µM,90% (active)
same,growth inhibition,[16]; at 100.0 µM,98% (active)
CCOC(=O)COc1c(OC)cc(C2C3=C(COC3=O)Oc3cc4c(cc32)OCO4)cc1OC (stereo not drawn),growth inhibition,[1]; at 1.2 µM,2%
same,growth inhibition,[1]; at 3.7 µM,1%
same,growth inhibition,[1]; at 11.0 µM,0%
same,growth inhibition,[1]; at 33.0 µM,8%
same,growth inhibition,[1]; at 100.0 µM,23%
same,growth inhibition,[2]; at 1.2 µM,1%
same,growth inhibition,[2]; at 3.7 µM,2%
same,growth inhibition,[2]; at 11.0 µM,4%
same,growth inhibition,[2]; at 33.0 µM,3%
same,growth inhibition,[2]; at 100.0 µM,6%
same,growth inhibition,[3]; at 1.2 µM,-2%
same,growth inhibition,[3]; at 3.7 µM,-16%
same,growth inhibition,[3]; at 11.0 µM,-22%
same,growth inhibition,[3]; at 33.0 µM,-11%
same,growth inhibition,[3]; at 100.0 µM,15%
same,growth inhibition,[4]; at 1.2 µM,-3%
same,growth inhibition,[4]; at 3.7 µM,2%
same,growth inhibition,[4]; at 11.0 µM,0%
same,growth inhibition,[4]; at 33.0 µM,16%
same,growth inhibition,[4]; at 100.0 µM,8%
same,growth inhibition,[5]; at 1.2 µM,1%
same,growth inhibition,[5]; at 3.7 µM,0%
same,growth inhibition,[5]; [17],-4%
same,growth inhibition,[5]; at 11.0 µM,1%
same,growth inhibition,[5]; at 33.0 µM,3%
same,growth inhibition,[5]; [18],-1%
same,growth inhibition,[5]; at 50.0 µM,2.85%
same,growth inhibition,[5]; at 100.0 µM,8%
same,growth inhibition,[6]; at 1.2 µM,-1%
same,growth inhibition,[6]; at 3.7 µM,0%
